# PubChem BioAssay (Tox21)
# Unmarked numbers belong to inactive results. Records with an inconclusive call do not appear. Where a call stands in place of a potency, no number is given. The source made the active and inactive calls. Unless noted, calls follow the shape of the dose curve; as a rule, active = well fitted curve in the direction sought with a large enough effect in the repeat runs; inconclusive = weak or mixed curves; inactive = no such curve, though single readings can be large; an effect the other way counts as inactive or inconclusive.
# Key:
# [1] = qHTS assay to identify small molecule agonists of the hypoxia (HIF-1) signaling pathway - cell viability counter screen (AID 1224844; calls by dose curve; also: nearly all actives have a fitted effect of over 50% in size; also: potency is read from the fitted curve at half-maximal effect)
# Procedure, shortened: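 In this counter screen, HRE-bla ME-180 cell viability after 17 hrs of compound exposure at 37C was read by CellTiter-Glo luminescence, multiplexed with the beta-lactamase reporter measurement.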
# [2] = qHTS assay to identify small molecule agonists of H2AX (AID 1224845; active = well fitted activation curve with a large enough effect in the signal ratio in the repeat runs, not every such curve was filed as active; the % refers to the signal ratio; also: potency is read from the fitted curve at half-maximal effect)
# Procedure, shortened: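 Phospho-H2AX Ser139 measured by HTRF (ex 320 nm; em 665 and 620 nm) after 24 hr antibody incubation. Compounds, 15 concentrations, 0.76% DMSO, were applied to CHO-K1 cells for 3hr at 37C before lysis.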
# [3] = qHTS assay to identify small molecule agonists of the hypoxia (HIF-1) signaling pathway (AID 1224846; active = well fitted activation curve with a large enough effect in the signal ratio in the repeat runs, not every such curve was filed as active; the % refers to the signal ratio)
# Procedure, shortened: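 ME-180 HRE-bla reporter cells; compounds in DMSO, 17 h at 37C; read-out beta-lactamase via CCF4-AM FRET.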
# [4] = qHTS assay to identify small molecule agonists of H2AX - cell viability counter screen (AID 1224847; calls by dose curve; also: nearly all actives have a fitted effect of over 30% in size; also: potency is read from the fitted curve at half-maximal effect)
# Procedure, shortened: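 Quantitative HTS viability measurement: CHO-K1 wild-type cells in serum (10% FBS) medium, short 3 hr drug exposure at 37C with 0.76% DMSO, CellTiter-Glo luminescent detection.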
# [5] = qHTS RealTime-Glo MT Cell Viability Assay in HepG2 cells - 24 hour (AID 1224867); also: nearly all actives have a fitted effect of over 50% in size; also: potency is read from the fitted curve at half-maximal effect
# Procedure, shortened: (§1)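 Luminescence read-out: viable HepG2 cells reduce a prosubstrate to a NanoLuc substrate, giving a signal proportional to live cell number. Reads taken at 0, 8, 16, 24, 32 and 40 h of compound exposure at 37 C.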
# [6] = qHTS RealTime-Glo MT Cell Viability Assay in HEK293 cells - 32 hour (AID 1224868); also: nearly all actives have a fitted effect of over 50% in size; also: potency is read from the fitted curve at half-maximal effect
# Procedure, shortened: (§2)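 Nonlytic real-time viability readout: viable cells convert prosubstrate to NanoLuc substrate, giving luminescence proportional to live cell number. HEK293, 600 cells/well, compound added after 5 h, continuous culture at 37 C.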
# [7] = A CellTox Green Cytotoxicity Assay to monitor cytotoxicity in HEK293 cells - 0 hour (AID 1224869); also: nearly all actives have a fitted effect of over 50% in size
# Procedure, shortened: (§3)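 Real-time, in one plate: 600 HEK293 cells/well with dead-cell DNA dye, pinned compound after 5 h, 37 C incubation over 40 h; viable cells give no appreciable fluorescence.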
# [8] = qHTS RealTime-Glo MT Cell Viability Assay in HepG2 cells - 40 hour (AID 1224870); also: nearly all actives have a fitted effect of over 50% in size; also: potency is read from the fitted curve at half-maximal effect
# Procedure, shortened: (§4)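 Real-time viability: cells seeded at 600 per well together with NanoLuc and cell-permeant prosubstrate, compounds added after 5 h incubation. Luminescence tracked at 0, 8, 16, 24, 32 and 40 h of exposure.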
# [9] = A CellTox Green Cytotoxicity Assay to monitor cytotoxicity in HEK293 cells - 40 hour (AID 1224871); also: nearly all actives have a fitted effect of over 45% in size; also: potency is read from the fitted curve at half-maximal effect
# Procedure, shortened: as §3
# [10] = qHTS RealTime-Glo MT Cell Viability Assay in HEK293 cells - 16 hour (AID 1224872); also: nearly all actives have a fitted effect of over 50% in size; also: potency is read from the fitted curve at half-maximal effect
# Procedure, shortened: as §2
# [11] = qHTS RealTime-Glo MT Cell Viability Assay in HepG2 cells - 8 hour (AID 1224873); also: nearly all actives have a fitted effect of over 55% in size
# Procedure, shortened: as §4
# [12] = qHTS RealTime-Glo MT Cell Viability Assay in HEK293 cells - 40 hour (AID 1224874); conditions: RealTime-Glo luminescence; max response: hits give low values; also: nearly all actives have a fitted effect of over 50% in size; also: potency is read from the fitted curve at half-maximal effect
# Procedure, shortened: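 Kinetic, non-lysing viability readout. Seed HEK293 (600/well) with reagent, incubate 5 h at 37 C/5% CO2, pin 23 nL compound in DMSO, incubate at 37 C, read luminescence at 0, 8, 16, 24, 32, 40 h.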
# [13] = A CellTox Green Cytotoxicity Assay to monitor cytotoxicity in HEK293 cells - 24 hour (AID 1224875); also: nearly all actives have a fitted effect of over 45% in size; also: potency is read from the fitted curve at half-maximal effect
# Procedure, shortened: as §3
# [14] = A CellTox Green Cytotoxicity Assay to monitor cytotoxicity in HepG2 cells - 16 hour (AID 1224876); also: nearly all actives have a fitted effect of over 45% in size; also: potency is read from the fitted curve at half-maximal effect
# Procedure, shortened: (§5)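 Cytotoxicity was tracked as dead-cell DNA fluorescence in HepG2 cells treated with test compounds at 37 C; each time-point value comes from one kinetic series spanning 0, 8, 16, 24, 32 and 40 h.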
# [15] = qHTS RealTime-Glo MT Cell Viability Assay in HepG2 cells - 32 hour (AID 1224877); also: nearly all actives have a fitted effect of over 55% in size; also: potency is read from the fitted curve at half-maximal effect
# Procedure, shortened: as §1
# [16] = A CellTox Green Cytotoxicity Assay to monitor cytotoxicity in HepG2 cells - 24 hour (AID 1224878); also: nearly all actives have a fitted effect of over 45% in size; also: potency is read from the fitted curve at half-maximal effect
# Procedure, shortened: as §5
# [17] = A CellTox Green Cytotoxicity Assay to monitor cytotoxicity in HepG2 cells - 40 hour (AID 1224879); also: nearly all actives have a fitted effect of over 40% in size; also: potency is read from the fitted curve at half-maximal effect
# Procedure, shortened: as §5
# [18] = biological target: Thyrotropin receptor (Homo sapiens) (UniProt P16473); experiment: qHTS assay to identify small molecule agonists of the thyroid stimulating hormone receptor (TSHR) signaling pathway (AID 1224843; calls by dose curve; also: nearly all actives have a fitted effect of over 45% in size)
# Procedure, shortened: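 Agonist activity read as cAMP rise via d2/cryptate HTRF competition, 1 h room-temperature detection, in HEK293 cells expressing TSHR. Fifteen-point titrations, each run in triplicate, with a 30 min room-temperature incubation beforehand.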
# [19] = qHTS assay to identify small molecule antagonists of the estrogen related receptor (ERR) signaling pathway from Tox21 library (AID 1224848); also: nearly all actives have a fitted effect of over 50% in size; also: potency is read from the fitted curve at half-maximal effect
# Procedure, shortened: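 Luciferase luminescence (ONE-Glo, 30 min room temperature) was the read-out. Cells of the NTP-supplied ERR line, 2,000 per well, were given 6 h at 37 C before compound addition in DMSO and 18 h exposure at 37 C.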
# [20] = qHTS assay to identify small molecule agonists of the estrogen related receptor (ERR) signaling pathway from Tox21 library (AID 1224849; calls by dose curve; also: nearly all actives have a fitted effect of over 15% in size); conditions: ERR reporter cell line, ONE-Glo luciferase, 18 h; at 92.4 µM (top of the series) unless noted
# Procedure, shortened: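 Luciferase activity in ERR pathway reporter cells served as the agonist readout; exposure lasted 18 h at 37 C, with ONE-Glo detection after 30 min at room temperature.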
# Chain of Thyrotropin receptor (Homo sapiens) (P16473 whole entry, looked up): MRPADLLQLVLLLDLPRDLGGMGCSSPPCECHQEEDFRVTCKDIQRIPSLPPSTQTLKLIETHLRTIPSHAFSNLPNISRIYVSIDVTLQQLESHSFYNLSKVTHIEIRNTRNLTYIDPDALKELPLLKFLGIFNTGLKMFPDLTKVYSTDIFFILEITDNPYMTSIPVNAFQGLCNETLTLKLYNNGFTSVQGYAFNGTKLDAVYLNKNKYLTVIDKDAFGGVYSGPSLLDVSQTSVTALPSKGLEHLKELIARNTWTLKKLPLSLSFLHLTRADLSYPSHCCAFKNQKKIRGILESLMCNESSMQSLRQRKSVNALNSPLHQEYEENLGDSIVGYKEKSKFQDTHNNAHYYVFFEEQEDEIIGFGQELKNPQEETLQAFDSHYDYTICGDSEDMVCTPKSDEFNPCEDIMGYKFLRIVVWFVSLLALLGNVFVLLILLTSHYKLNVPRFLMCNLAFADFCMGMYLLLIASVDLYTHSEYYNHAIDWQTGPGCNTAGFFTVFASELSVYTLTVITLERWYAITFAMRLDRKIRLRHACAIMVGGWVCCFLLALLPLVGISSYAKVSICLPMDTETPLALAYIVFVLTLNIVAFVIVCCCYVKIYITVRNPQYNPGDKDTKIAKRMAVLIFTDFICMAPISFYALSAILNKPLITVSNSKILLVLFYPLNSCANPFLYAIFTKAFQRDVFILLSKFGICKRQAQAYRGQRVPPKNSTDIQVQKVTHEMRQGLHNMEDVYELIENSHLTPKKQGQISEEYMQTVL
structure (smiles),measurement,setting,value
O=C1CCCCCCCCCCOCCCCO1,Potency,[1],inactive
same,Potency,[2],inactive
same,outcome,[3],inactive
same,Potency,[4],inactive
same,Potency,[5],inactive
same,Potency,[6],inactive
same,Potency,[7],inactive
same,Potency,[8],inactive
same,Potency,[9],49 µM (active)
same,Potency,[10],inactive
same,Potency,[11],inactive
same,max response,[12],-14.4%
same,Potency,[13],49 µM (active)
same,Potency,[14],inactive
same,Potency,[15],inactive
same,Potency,[16],inactive
same,Potency,[17],inactive
CC1(C)[C@@H](OC(=O)CCC(=O)O)CC[C@]2(C)[C@H]3C(=O)C=C4[C@@H]5C[C@@](C)(C(=O)O)CC[C@]5(C)CC[C@@]4(C)[C@]3(C)CC[C@@H]12,Potency,[18],inactive
same,Potency,[19],inactive
same,"activity change, positive = activation",[20],1.84% [at 42.5 µM]
same,Potency,[5],inactive
same,Potency,[6],inactive
same,Potency,[7],inactive
same,Potency,[8],inactive
same,Potency,[9],inactive
same,Potency,[10],inactive
same,Potency,[11],inactive
same,max response,[12],10.8%
same,Potency,[13],inactive
same,Potency,[14],inactive
same,Potency,[15],inactive
same,Potency,[16],inactive
same,Potency,[17],inactive
C[C@@H]1CN(CCCn2c3ccccc3c3ccccc32)C[C@H](C)N1,Potency,[1],21.3 µM (active)
same,Potency,[2],inactive
same,outcome,[3],inactive
same,"activity change, positive = activation",[20],-72.9% [at 42.5 µM]
same,Potency,[5],23.9 µM (active)
same,Potency,[6],26.8 µM (active)
same,Potency,[8],23.9 µM (active)
same,Potency,[9],23.9 µM (active)
same,Potency,[12],23.9 µM (active)
same,Potency,[13],23.9 µM (active)
same,Potency,[15],23.9 µM (active)
same,Potency,[16],26.8 µM (active)
same,Potency,[17],23.9 µM (active)
O=Cc1c2ccccc2c(Cl)c2ccccc12,Potency,[1],inactive
same,Potency,[2],inactive
same,Potency,[4],inactive
same,Potency,[19],9.45 µM (active)
same,"activity change, positive = activation",[20],-33.4% [at 42.5 µM]
same,Potency,[5],inactive
same,Potency,[7],inactive
same,Potency,[8],inactive
same,Potency,[9],inactive
same,Potency,[11],inactive
same,Potency,[13],inactive
same,Potency,[14],inactive
same,Potency,[15],inactive
same,Potency,[16],inactive
same,Potency,[17],inactive
CCOC(=O)c1ccccc1C(=C1C=C(Br)C(=O)C(Br)=C1)c1cc(Br)c(O)c(Br)c1,Potency,[18],inactive
same,Potency,[4],inactive
same,Potency,[19],45.7 µM (active)
same,"activity change, positive = activation",[20],-32.1% [at 42.5 µM]
same,Potency,[5],inactive
same,Potency,[7],inactive
same,Potency,[8],inactive
same,Potency,[11],inactive
same,Potency,[13],inactive
same,Potency,[14],inactive
same,Potency,[15],inactive
same,Potency,[16],inactive
same,Potency,[17],inactive
CCCCN(CCCC)C(C(N)=O)c1ccc(OC)cc1 (stereo not drawn),Potency,[1],inactive
same,Potency,[2],inactive
same,outcome,[3],inactive
same,Potency,[4],inactive
same,Potency,[5],inactive
same,Potency,[7],inactive
same,Potency,[8],inactive
same,Potency,[9],inactive
same,Potency,[10],inactive
same,Potency,[11],inactive
same,max response,[12],-24.8%
same,Potency,[13],inactive
same,Potency,[14],inactive
same,Potency,[15],inactive
same,Potency,[16],inactive
same,Potency,[17],inactive
CC(=O)[C@H]1[C@H](C#N)C[C@H]2[C@@H]3CC=C4C[C@@H](O)CC[C@]4(C)[C@H]3CC[C@@]21C,Potency,[1],inactive
same,Potency,[2],inactive
same,"activity change, positive = activation",[20],-13.1% [at 42.5 µM]
same,Potency,[5],inactive
same,Potency,[7],inactive
same,Potency,[8],inactive
same,Potency,[9],inactive
same,Potency,[10],inactive
same,Potency,[11],inactive
same,Potency,[13],inactive
same,Potency,[14],inactive
same,Potency,[15],inactive
same,Potency,[16],inactive
same,Potency,[17],inactive
C/C=C/C=C/C=O,Potency,[1],48.6 µM (active)
same,Potency,[2],inactive
same,outcome,[3],inactive
same,Potency,[4],inactive
same,Potency,[19],inactive
same,"activity change, positive = activation",[20],4.86%
same,Potency,[5],inactive
same,Potency,[8],inactive
same,Potency,[9],inactive
same,Potency,[11],inactive
same,max response,[12],10.8%
same,Potency,[13],inactive
same,Potency,[14],inactive
same,Potency,[15],inactive
same,Potency,[16],inactive
same,Potency,[17],inactive
CC(C)=CCC/C(C)=C/CC/C(C)=C/C(=O)OCC(=O)[C@@]1(O)CC[C@H]2[C@@H]3CCC4=CC(=O)C=C[C@]4(C)[C@H]3[C@@H](O)C[C@@]21C,Potency,[18],inactive
same,Potency,[4],inactive
same,Potency,[19],6.68 µM (active)
same,"activity change, positive = activation",[20],-50.7% [at 42.5 µM]
same,Potency,[6],4.77 µM (active)
same,Potency,[7],inactive
same,Potency,[8],inactive
same,Potency,[9],inactive
same,Potency,[10],5.35 µM (active)
same,Potency,[12],4.25 µM (active)
same,Potency,[13],inactive
same,Potency,[14],inactive
same,Potency,[16],inactive
same,Potency,[17],inactive
CCN(CC)CCNC(=O)COc1ccc(OC)cc1,Potency,[1],inactive
same,Potency,[2],inactive
same,Potency,[4],inactive
same,Potency,[5],inactive
same,Potency,[6],inactive
same,Potency,[7],inactive
same,Potency,[8],inactive
same,Potency,[9],inactive
same,Potency,[11],inactive
same,max response,[12],13.7%
same,Potency,[13],inactive
same,Potency,[14],inactive
same,Potency,[15],inactive
same,Potency,[16],inactive
same,Potency,[17],inactive
COC(=O)[C@H]1[C@H]2C[C@@H]3c4[nH]c5cc(OC)ccc5c4CCN3C[C@H]2C[C@@H](OC(=O)/C=C/c2ccc(O)c(OC)c2)[C@@H]1OC,Potency,[1],inactive
same,Potency,[2],inactive
same,outcome,[3],inactive
same,Potency,[4],inactive
same,Potency,[19],10.6 µM (active)
same,"activity change, positive = activation",[20],-35.3% [at 42.5 µM]
same,Potency,[5],inactive
same,Potency,[8],inactive
same,Potency,[13],16.9 µM (active)
same,Potency,[14],23.9 µM (active)
same,Potency,[15],inactive
same,Potency,[16],26.8 µM (active)
same,Potency,[17],23.9 µM (active)
CC[N+](CC)(CCNC(=O)C(=O)NCC[N+](CC)(CC)Cc1ccccc1Cl)Cc1ccccc1Cl,Potency,[1],inactive
same,Potency,[2],inactive
same,outcome,[3],inactive
same,Potency,[4],inactive
same,Potency,[19],inactive
same,"activity change, positive = activation",[20],8.73% [at 42.5 µM]
same,Potency,[5],inactive
same,Potency,[6],inactive
same,Potency,[7],inactive
same,Potency,[8],inactive
same,Potency,[9],inactive
same,Potency,[10],inactive
same,Potency,[11],inactive
same,max response,[12],0.73%
same,Potency,[13],inactive
same,Potency,[14],inactive
same,Potency,[15],inactive
same,Potency,[16],inactive
same,Potency,[17],inactive
FC(F)(F)c1ccccc1Cl,Potency,[1],inactive
same,Potency,[2],inactive
same,outcome,[3],inactive
same,Potency,[4],inactive
same,Potency,[19],inactive
same,"activity change, positive = activation",[20],-2.05%
same,Potency,[5],inactive
same,Potency,[6],inactive
same,Potency,[7],inactive
same,Potency,[8],inactive
same,Potency,[9],inactive
same,Potency,[11],inactive
same,max response,[12],-1.41%
same,Potency,[13],inactive
same,Potency,[14],inactive
same,Potency,[15],inactive
same,Potency,[16],inactive
same,Potency,[17],inactive
COc1cc(Nc2c(C#N)cnc3cc(OCCCN4CCN(C)CC4)c(OC)cc23)c(Cl)cc1Cl,Potency,[1],inactive
same,Potency,[2],7.8 µM (active)
same,outcome,[3],inactive
same,Potency,[4],55.2 µM (active)
same,Potency,[6],8.49 µM (active)
same,Potency,[7],inactive
same,Potency,[8],23.9 µM (active)
same,Potency,[9],21.3 µM (active)
same,Potency,[12],7.56 µM (active)
same,Potency,[13],21.3 µM (active)
same,Potency,[14],23.9 µM (active)
same,Potency,[15],21.3 µM (active)
same,Potency,[16],16.9 µM (active)
same,Potency,[17],9.52 µM (active)
